In the library only some 5.7% were active in any assay of this set; here they are far more common.
MPTP block: permeability transition pore inhibition; isolated mouse mitochondria, Ca2+ swelling absorbance, 30 min; inhibition, % at 10 µM; 1.4% of 360,000 active;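 active means inhibition of 50% or more, scaled per plate between neutral and stimulator controls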
GRIN3A LBD mod: modulators (binders) of human NR3A ligand-binding domain; Tm shift relative to glycine control, % at 25 µM; NR3A LBD differential scanning fluorimetry, Tm shift; 0% = protein alone, 100% = glycine-bound protein; 2.5% of 340,000 active;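 active means melting temperature shift of at least 10% of the positive control shift, at one fixed dose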
rCAG RNA binder: molecules binding r(CAG) RNA repeats; r(CAG) RNA repeat, TO-PRO-1 dye displacement fluorescence; inhibition, % at 3 µM; 1.3% of 370,000 active; AID 651821;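 active means inhibition above the plate cutoff, the mean of all test compounds on that plate plus 3 SD, cut at about 35% in these data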;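 further: higher means more dye released from RNA so lower well fluorescence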
FAS-TE inh: FAS thioesterase (human) inhibition | P49327 | recombinant FAS-TE, OMFH fluorogenic substrate, fluorescence endpoint | inhibition, % at 15 µM | 0.67% of 360,000 active | AID 602261;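 active means compounds whose normalised, plate-corrected inhibition of enzyme fluorescence in the single-dose primary screen is 50% or more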
Myeloid diff MLP: compounds promoting myeloid differentiation | calls only at 10 µM | ER-HoxA9 myeloid progenitors, lysozyme-GFP differentiation, flow cytometry | 1% of 360,000 active;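 active means normalized GFP-positive differentiation at or above the plate's own cutoff, the solvent-only control mean plus 3 SD; inconclusive means no clear call, values can overlap the other calls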;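 further: cells exposed to compound for four days before flow analysis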
Each line names hits and unclear results; the compound was inactive in the other large screens.

NC(=O)c1ccc(NC(=O)c2ccc(COc3ccccc3Br)cc2)cc1	GRIN3A LBD mod 22
O=C(Cn1cnc2c(nnn2Cc2ccc(Cl)cc2)c1=O)c1ccccc1	none
O=C(N/N=C/c1ccc(N2CCOCC2)s1)c1ccccc1Cl	none
CC(=O)C1=C(C)N(Cc2ccc(F)cc2)C(=S)NC1c1ccc(Br)cc1 (stereo not given)	none (no result: MPTP block, GRIN3A LBD mod, FAS-TE inh, Myeloid diff MLP)
Cc1cccc(NC(=O)[C@H](Cc2c[nH]c3ccccc23)NC(=O)[C@@H]2Cc3ccccc3CN2)c1	none
Cc1cc(C)c(/C=N/NC(=O)c2nnn(-c3nonc3N)c2CN2CCC(C)CC2)c(C)c1	none
CC1CC(C)CN(S(=O)(=O)c2ccc3oc(=O)ccc3c2)C1 (stereo not given)	none
C[C@@H]1CN([C@H](C)CO)C(=O)c2cc(NC(=O)Nc3ccc(C(F)(F)F)cc3)ccc2O[C@H]1CN(C)S(=O)(=O)c1ccc(Cl)cc1	GRIN3A LBD mod 19.4
O=C(Oc1ccccc1-c1csnn1)c1cccs1	none
COc1cc(/C=N/NC(=O)c2ccccc2O)ccc1OCC(=O)Nc1ccccc1	GRIN3A LBD mod 37
COC(=O)c1sccc1NC(=O)Nc1ccc(F)cc1F	none
CCc1c(C)sc(NC(=O)C2CC(c3c(F)cccc3Cl)=NO2)c1C#N (stereo not given)	none
COC(=O)C1=C(C)N(Cc2ccc(F)cc2)C(=S)NC1c1cccc(OC)c1 (stereo not given)	none (no result: MPTP block, GRIN3A LBD mod, FAS-TE inh, Myeloid diff MLP)
Cc1ccc(OCCSc2nc(NC(C)C)nc(NC(C)C)n2)cc1	GRIN3A LBD mod 23
Cc1ccc(/C=C2\SC(=S)N(CCCC(=O)Nc3cccc(C(=O)O)c3)C2=O)cc1	none
O=C(COc1ccc(/C=N/NC(=O)c2cccnc2)cc1)Nc1ccccc1	GRIN3A LBD mod 13
COc1ccc2nc(NC(=O)c3ccc(NC(=O)C4CCCO4)cc3)sc2c1 (stereo not given)	GRIN3A LBD mod 20.1
COc1ccc(-c2ccc3c(n2)CCCN3S(=O)(=O)c2cccs2)cc1	none (no result: MPTP block, GRIN3A LBD mod, FAS-TE inh, Myeloid diff MLP)
NC(=O)c1ccsc1NC(=O)COC(=O)c1ccc(Cl)c(N)c1	GRIN3A LBD mod 23.2
C[C@H](O)[C@@H]1CN2CCc3c([nH]c4ccccc34)[C@@H]2C[C@@H]1N(C)C(=O)NC1CCCCC1	none (no result: GRIN3A LBD mod)
CC(C)c1ccc(C(=O)NN2C(=O)C3CCCCC3C2=O)cc1 (stereo not given)	GRIN3A LBD mod 25
O=C(CCc1nc2ccccc2c(=O)[nH]1)Nc1cc(Cl)ccc1N1CCCCC1	Myeloid diff MLP active
CCCNC(=O)c1ccccc1NC(=O)c1ccccc1N(C)S(=O)(=O)c1ccc(C)cc1	Myeloid diff MLP active
COc1ccc2cc3cc(C(=O)N4CCN(C5CCCCC5)CC4)oc3nc2c1	none (no result: rCAG RNA binder)
CCOP(=O)(OCC)C(Cc1ccc(OC)c(OC)c1)N=C(c1ccccc1)c1ccccc1 (stereo not given)	none (no result: GRIN3A LBD mod)
COc1ccc(OC)c(/C=N/NC(=O)CCc2ccc(O)c(O)c2)c1	GRIN3A LBD mod 22
O=C(Nc1nc2ncccn2c1-c1ccc(F)cc1)c1ccccc1	none (no result: MPTP block, GRIN3A LBD mod, FAS-TE inh, Myeloid diff MLP)
O=C(NCCc1c[nH]c2ccccc12)c1ccc2nc[nH]c2c1	GRIN3A LBD mod 27
CCOc1ccc(NC(=S)NN2C(C)CCCC2C)cc1 (stereo not given)	GRIN3A LBD mod 12
CN1C(C(=O)NCc2cccc(Br)c2)CC2Cn3c(nc4cc5ccccc5cc43)C21 (stereo not given)	none
C[C@H](CO)N1C[C@H](C)[C@H](CN(C)S(=O)(=O)c2cn(C)cn2)Oc2ccc(NC(=O)Nc3ccc(C(F)(F)F)cc3)cc2CC1=O	none
O=C1/C(=C\c2ccc(Br)cc2)SC(=S)N1NS(=O)(=O)c1ccccc1	none
CCn1c(SCC(=O)N/N=C/c2ccc(C)o2)nnc1-c1ccc(C(C)(C)C)cc1	Myeloid diff MLP active
COC(=O)[C@]12C[C@H](CC(=O)NCc3cccs3)C(=O)N(CCC3=CCCCC3)C1=C[C@H](COCc1ccccc1)O[C@@H]2C	none (no result: MPTP block, GRIN3A LBD mod, FAS-TE inh, Myeloid diff MLP)
O=C1CC(c2ccccc2)CC(=O)C1Sc1ccc(Cl)cc1 (stereo not given)	GRIN3A LBD mod 15
Cc1ccc(S(=O)(=O)OCC(=O)Nc2ccc(C(=O)O)c(O)c2)cc1	rCAG RNA binder 40.0 (no result: Myeloid diff MLP)
CCN(CC)C(=O)CCn1nc(-c2ccc(C)cc2)c2ccccc2c1=O	none (no result: rCAG RNA binder)
COc1ccccc1-n1c(SCc2cc(=O)oc3cc(O)ccc23)nc2ccccc2c1=O	none
O=C(Nc1cccc([N+](=O)[O-])c1)c1ccc2ccccc2c1O	GRIN3A LBD mod 26
COc1ccc2nc(NC(=O)Nc3ccccc3)sc2c1	GRIN3A LBD mod 22.7, rCAG RNA binder 43.1
O=Nc1ccc(Br)cn1	none (no result: MPTP block, GRIN3A LBD mod, FAS-TE inh, Myeloid diff MLP)
Cc1ccc(/C=C2\SC(=S)N(CCCC(=O)NNC(=O)c3ccccc3O)C2=O)cc1	none
CC1=C(C(=O)Nc2ccccc2)C(c2ccc(C)o2)n2c(s/c(=C/c3ccccc3)c2=O)=N1 (stereo not given)	none
Cc1oc(-c2ccc(Cl)cc2)nc1CN1CCCC(C(=O)NC2CC2)C1 (stereo not given)	none
COc1ccc(N2C(=O)c3n[nH]c(C(C)C)c3C2c2ccc(C)cc2)cc1 (stereo not given)	none (no result: MPTP block, GRIN3A LBD mod, FAS-TE inh, Myeloid diff MLP)
Cc1cc(C(=O)Nc2ccc(Nc3ccccc3)cc2)ccc1[N+](=O)[O-]	GRIN3A LBD mod 12
C[C@H](CO)N1C[C@H](C)[C@@H](CN(C)C(=O)Nc2ccc(C(F)(F)F)cc2)Oc2c(NC(=O)Nc3ccc4c(c3)OCO4)cccc2C1=O	FAS-TE inh 75
Cc1cccc(-c2cc(C(=O)NCc3ccccn3)c3ccccc3n2)c1	GRIN3A LBD mod 16
CCN1C(=O)N[C@@H](CCc2ccccc2)[C@@H](C(=O)OC)[C@H]1C	Myeloid diff MLP active
C#CCOCCOCCOCCNc1nc(N2CCN(C(=O)C([C@@H](C)O)n3cc([C@@H](N)CCCCN)nn3)CC2)nc(N2CCN(C(=O)C([C@@H](C)O)n3cc([C@@H](N)CCCCN)nn3)CC2)n1 (stereo not given in full)	none
O=C(Cn1cnc2c(nnn2Cc2ccccc2)c1=O)c1ccccc1	GRIN3A LBD mod 12
COc1ccc(-c2nc(CN3CCC(C(=O)NC4CC4)CC3)c(C)o2)cc1OC	none
C=CCNC(=O)c1onc(CSc2cccc(C)c2)c1C(=O)O	GRIN3A LBD mod 13
C[C@H]1CN([C@@H](C)CO)C(=O)CCCn2nncc2CO[C@H]1CN(C)C(=O)Cc1ccccc1	none (no result: GRIN3A LBD mod)
Cc1nc(NC(=O)c2ccc(F)cc2)sc1C(=O)Nc1ccc2c(c1)CCC2	none
COC(=O)c1ccc(C(=O)Nc2nc3cc(N)c(C)cc3s2)cc1	GRIN3A LBD mod 36.1
Clc1ccc(Nc2ccc(-n3ccnc3)nn2)cc1Cl	GRIN3A LBD mod 19
O=C(CN1C(=O)c2cccnc2C1=O)c1ccccc1	none
O=C(N=Nc1c(O)n(Cc2ccccc2)c2ccccc12)c1cc2ccccc2cc1O	GRIN3A LBD mod 13
CCOC(=O)c1c(NC(C)=O)sc(C(=O)NC2CCCC2)c1C	none
Cc1ccc2nc(NCc3ccccc3)c(C=O)c(=O)n2c1	GRIN3A LBD mod 13.7
Cc1ccc(C)n1-c1sc2c(c1C(=O)O)CCCC2	rCAG RNA binder 35.5
COc1ccc(Cl)cc1C=CC=NNS(=O)(=O)c1ccc(C)cc1	GRIN3A LBD mod 20.3
